In article PMC12431657, “Discovery and mechanistic insights of dibenzoylmethane as a broad spectrum inhibitor of coronavirus” (PLOS Pathogens, 2025):
Like-named read-outs stand apart in the source and are kept apart here. In all, about 3,300 compounds went through this assay and about 95 (3%) showed an effect of 50% or more. Many of the other results were omitted from the sample, so strong results are more common in it than they were.

Tested on: HCoV-229E
Set-up: species or system Huh-7; HTS, protection from HCoV-229E induced cell death, luminescent cell viability (CellCounting-Lite 2.0), inhibition rate
Conditions: 24 h post infection, 1 h compound pre-incubation, 10 µM, inhibitor

Row | Compound | 229E Inhibition rate [%] | 229E Inhibition rate (229E Inhibition rate, 24 h) [%]
1 | O=c1c(O)c(-c2ccccc2)oc2cc(O)cc(O)c12 [Galangin] | 8 | 
2 | COc1ccc(CC(=O)O)cc1 [2-(4-Methoxyphenyl)acetic acid] | 0 | 
3 | C[C@@H](O)C(=O)O [D-(-)-Lactic acid (sodium)] | 8.1 | 
4 | CO[C@@H]1[C@H](O)[C@@H](CO)O[C@H]1n1ccc(=O)[nH]c1=O [2′-O-Methyluridine] | 20.9 | 
5 | O=c1cc(-c2ccccc2)oc2cc(O)cc(O)c12 [Chrysin] | 0 | 
6 | COc1cc([C@H]2OC[C@H]3[C@@H]2CO[C@@H]3c2ccc(O[C@@H]3O[C@H](CO)[C@@H](O)[C@H](O)[C@H]3O)c(OC)c2)ccc1O[C@@H]1O[C@H](CO)[C@@H](O)[C@H](O)[C@H]1O [Pinoresinol Diglucoside] | 23.6 | 
7 | CC(=O)OC/C1=C\[C@H]2[C@@H](OC(=O)/C=C/c3ccccc3)[C@@H](C)C[C@]2(OC(C)=O)C(=O)/C(C)=C/[C@@H]2[C@H](CC1)C2(C)C [Euphorbia factor L7a] | 90.9 | 
8 | C[C@@H]1O[C@@H](O[C@H]2[C@H](O[C@H]3CC[C@@]4(C)[C@@H](CC[C@]5(C)[C@@H]4CC=C4[C@@H]6CC(C)(C)CC[C@]6(C(=O)O[C@@H]6O[C@H](CO[C@@H]7O[C@H](CO)[C@@H](O)[C@H](O)[C@H]7O)[C@@H](O)[C@H](O)[C@H]6O)CC[C@]45C)[C@]3(C)CO)OC[C@H](O)[C@@H]2O)[C@H](O)[C@H](O)[C@H]1O [Dipsacoside B] | 11.1 | 
9 | O=C(O)[C@H](O)c1ccccc1 [D-(-)-Mandelic acid] | 7.5 | 
10 | N[C@@H](Cc1ccc(O)c([N+](=O)[O-])c1)C(=O)O [3-Nitro-L-tyrosine] | 8 | 
11 | CO[C@@H]1[C@@H](OC)[C@H](C)[C@@](O)(CC(=O)O)O[C@H]1[C@H](C)[C@H]1O[C@@]2(CC[C@@](C)([C@H]3CC[C@@](C)([C@@H]4O[C@@H]([C@H]5O[C@](C)(O)[C@H](C)C[C@@H]5C)C[C@@H]4O[C@@H]4C[C@H](OC)[C@@H](OC)[C@H](C)O4)O3)O2)C[C@H](O)[C@H]1C [Maduramicin (ammonium)] | 3.4 | 
12 | CCC(O)CC [3-Pentanol] | 19 | 
13 | C/C=C(/C)C(=O)O[C@H]1[C@@H](OC(C)=O)c2c(ccc3ccc(=O)oc23)OC1(C)C [Praeruptorin A] | 19.1 | 
14 | CCc1ccc(O)cc1 [4-Ethylphenol] | 20.1 | 
15 | C=C(C)[C@H](CC=C(C)C)Cc1c(O)cc(OC)c2c1O[C@H](c1ccc(O)cc1O)CC2=O [Kurarinone] | 19.7 | 
16 | C/C=C(/C)C(=O)O[C@H]1[C@@H](OC(=O)CC(C)C)c2c(ccc3ccc(=O)oc23)OC1(C)C [Praeruptorin E] | 43.4 | 
17 | CC1(C)Oc2cc3oc(=O)ccc3cc2C[C@@H]1O [Decursinol] | 0 | 
18 | CCC/C=C1\OC(=O)C2=C1CC[C@H](O)[C@H]2O [Senkyunolide I] | 43.1 | 
19 | C[C@H]1CC[C@@]2(OC1)O[C@H]1C[C@H]3[C@@H]4CC=C5C[C@@H](O[C@@H]6O[C@H](CO)[C@@H](O)[C@H](O[C@@H]7OC[C@@H](O)[C@H](O)[C@H]7O)[C@H]6O[C@@H]6O[C@@H](C)[C@H](O)[C@@H](O)[C@H]6O)CC[C@]5(C)[C@H]4CC[C@]3(C)[C@H]1[C@@H]2C [Liriope muscari baily saponins C] | 31 | 
20 | CCC1(c2ccc(O)cc2)NC(=O)N(C)C1=O (stereo not drawn) [4-Hydroxymephenytoin] | 55.5 | 
21 | O=C1c2c(O)cc(O)cc2O[C@H](c2ccc(O)cc2)[C@H]1O [Dihydrokaempferol] | 9.9 | 
22 | C[C@]12CC[C@@H]3c4ccc(O)cc4CC[C@H]3[C@@H]1CC[C@H]2O [Alpha-Estradiol] | 18.2 | 
23 | C=C1C(=O)O[C@@H]2/C=C(\C)[C@@H](OC(C)=O)C/C=C(\COC(C)=O)C[C@@H](OC(=O)/C(C)=C/CO)[C@@H]12 [Eupalinolide A] |  | 35.1
24 | O=C(/C=C/c1ccc(O)c(O)c1/C=C/c1ccc(O)c(O)c1)O[C@H](Cc1ccc(O)c(O)c1)C(=O)O [Salvianolic acid A] | 17.8 | 
25 | C=C[C@](C)(O)CC[C@@H]1[C@@]2(C)CCCC(C)(C)[C@@H]2CC[C@@]1(C)O [Sclareol] | 19.3 | 
26 | c1cc2c(cc1[C@H]1OC[C@H]3[C@@H]1CO[C@@H]3c1ccc3c(c1)OCO3)OCO2 [Sesamin] | 15.4 | 
27 | O=c1cc(-c2ccc(O)cc2)oc2cc(O)cc(O)c12 [Apigenin] | 55.5 | 
28 | O=c1cc(-c2ccccc2)c2c(O)cc(O)cc2o1 [LC3-mHTT-IN-AN2] | 50.8 | 
29 | C/C=C(\C)C(=O)OC1c2c(ccc3ccc(=O)oc23)OC(C)(C)C1OC(=O)/C(C)=C/C (stereo not drawn) [Praeruptorin B] | 53.9 | 
30 | C=C1[C@@H](O)[C@]2(O)OC[C@]34[C@H]2[C@@]2(C)[C@H](O)C(=O)C=C(C)[C@@H]2C[C@H]3OC(=O)[C@H](O)[C@@]14O [Eurycomanone] | 53.4 | 
